# Source: PubChem (Broad Institute)
# A selection follows.
# aSyn UTR act: Activators via SNCA 5'UTR binding, MLPCN | activity score, % (tested at 7.5 µM), hits read low | AID 1814 | 300,000 tested, 7.1% active | alpha-synuclein 5'UTR reporter, activators screen; in the data active = activity score below about -60%
# Active calls of the source: *.
SMILES,aSyn UTR act
COCCNC(=O)c1cc(-c2cccc(OC)c2)on1,-85.1*
O=C(Nc1ccc2ncccc2c1)c1cccc(Br)c1,-375.2*
COc1ccc(-n2c(C)cc(/C=C3\C(=O)NN(c4ccccc4)C3=O)c2C)cc1,-113.1*
O=C(Nc1ccccn1)Nc1cccs1,-76.8*
Cc1ccc(C(=O)/C=C/c2ccc3c(c2)OCCO3)c(O)c1,-181.1*
CCOc1cccc2sc(N(CCCN(C)C)C(=O)c3ccc(S(=O)(=O)N(CC)Cc4ccccc4)cc3)nc12,70.8
CCOc1ccc2nc(NC(=O)c3cnccn3)sc2c1,-127.5*
COc1cccc(NC(=O)CC(=O)c2ccccc2)c1,-111.5*
CC(C)C(=O)Nc1cccc(-c2cnc3ccccc3n2)c1,-114.8*
COc1ccc(/C=C/C(=O)NC2CCCCCC2)cc1S(=O)(=O)N1CCOCC1,-74.8*
Cc1ccc2[nH]c3c(N4CCOCC4)ncnc3c2c1,-71.6*
CCn1c(Cn2nnc(-c3ccccc3)n2)nnc1SCC(=O)Nc1ccc(C(C)=O)cc1,-91.7*
Cc1[nH]n(-c2ccccc2)c(=O)c1/C=C1/C=c2ccccc2=N1,-68.7*
NC(N)=NS(=O)(=O)c1ccc(N/C=C/C(=O)c2ccc(Cl)c(Cl)c2)cc1,-118.9*
Cc1ccc2nc(NC(=O)CCn3cccc3)sc2c1,-115.4*
CCOc1ccc2nc(N3CCCC(C(=O)NCC4CCCO4)C3)sc2c1 (configuration not stated),-144.8*
Cc1ccc(NC(=O)c2ccc3c(c2)OCCO3)cc1S(=O)(=O)Nc1cccc(Cl)c1,-94.8*
O=C(NN=C1CCCC1)c1n[nH]c2c1CCCC2,-72.6*
CCCCOc1ccc(-c2[nH]ncc2C=O)cc1,-82.5*
COC(=O)Cc1ccc(NC(=S)Nc2ccccn2)cc1,-62.7*
CC(=O)c1ccc(OCc2cc(C(=O)N3CC[C@@H]4CCCC[C@H]4C3)no2)cc1,-125.7*
CCOc1ccc(NC(=S)NNC(=O)c2cc(Br)ccc2Cl)cc1,-108.6*
Cc1cc(C)c(NC(=O)CCN2CCN(Cc3ccccc3)CC2)c(C)c1,98.3
Cn1c(=O)c(-c2cc(Br)ccc2N)nc2ccccc21,-64.1*
CCN(CC)C(=O)c1sc(NC(=O)c2ccc3c(c2)OCO3)c(C(N)=O)c1C,-105.0*
SMILES,aSyn UTR act
COCCNC(=O)c1ccc2c(Cl)c3c(nc2c1)CCC3,-145.2*
CCCNC(=O)c1ccc(-c2nc3ccccc3s2)s1,79.2
Cc1ccc(N=C2NC(=O)S/C2=C\c2ccco2)cc1,-62.6*
COc1ccc(NC(=O)n2ncc3c(C)cccc32)cc1,-88.4*
COc1ccc(CNC(=O)c2ccc(-c3ccccc3)cc2)cc1,-114.7*
C/C(=N\Nc1ccc(C(=O)O)cc1)c1ccc(-n2ccnc2)cc1,-70.2*
Cc1cc(NC(=O)c2noc3c2CCc2ccccc2-3)no1,-77.0*
Cc1cccc(C(=O)OCC(=O)c2ccc3c(c2)OCO3)c1O,-153.5*
Cc1ccc(NC(=O)/C=C/c2ccc([N+](=O)[O-])s2)cc1,-212.4*
Cc1cccc(-n2ncc3c(N4CCCc5ccccc54)ncnc32)c1,-123.4*
O=C(NNC(=O)C1CC2CCC1C2)c1sc2ccccc2c1Cl (configuration not stated),-112.5*
Cc1ccc(C(=O)Nc2cnc3ccccn3c2=O)cc1,-119.5*
COc1ccc(OCc2cc(C(=O)N3CCC(OC)CC3)no2)c2ccccc12,-69.5*
O=c1oc(Nc2cccc(Cl)c2)nc2ccccc12,-84.6*
COc1cccc(NC(=O)Nc2cc(C)on2)c1,-92.6*
COc1ccc(C2CC(c3ccc(C)o3)=NN2C(C)=O)cc1 (configuration not stated),-128.2*
CCN(c1ccccc1)S(=O)(=O)c1ccc(C(=O)Nc2nnc(C3CC3)o2)cc1,70.5
COc1ccc2c(c1)[nH]c1c(=O)n(/N=C/C3C(C)C=C(C)CC3C)c(=O)[nH]c12 (configuration not stated),57.5
O=C(Nc1sc2c(c1C(=O)O)CCCCC2)c1cccs1,-80.1*
CC(C)c1ccc(-c2nnn(CCC(=O)O)n2)cc1,118.0
O=C(Nc1ccc(CSc2ccccc2)cc1)c1ccco1,-125.4*
CSc1ccccc1OCc1cc(C(=O)N2CCSCC2)no1,-113.2*
Brc1ccc(-c2nnc(-c3ccco3)o2)cc1,-146.3*
Cc1ccc(NC(=O)Nc2ccc3c(c2)OCO3)c(Br)c1,-117.0*
Cc1ccccc1OCC(O)CNC1CCC(NCC(O)COc2ccccc2C)CC1 (configuration not stated),99.2
SMILES,aSyn UTR act
CCC(=O)Nc1nc2ccccc2n1Cc1ccc(C)cc1,77.4
CC(=O)Oc1cc(O)c2c(=O)c(OC(C)=O)c(-c3ccc(OC(C)=O)c(OC(C)=O)c3)oc2c1,-116.2*
Cc1ccc(C2C=NN(c3ccccc3)C2=O)cc1 (configuration not stated),-64.4*
CC12CCC(C(=O)Nc3nc4ccccc4s3)(OC1=O)C2(C)C (configuration not stated),-112.8*
NC(=O)C1CCN(C(=O)CCSc2ccccc2)CC1,-102.8*
COc1ccc(NC(=O)c2ccccc2NC(=O)CSc2ccc(Cl)cc2)cc1,-67.3*
COc1cc(/C=C2/CC/C(=C/c3ccc(O)c(OC)c3)C2=O)ccc1O,-71.4*
Cc1cc([N+](=O)[O-])ccc1NC(=O)/C=C/c1cccs1,-157.6*
O=C(Nc1cccc(O)c1)c1ccc([N+](=O)[O-])cc1Cl,-86.1*
COc1ccc(NC(=O)/C(C#N)=C\c2ccc(Br)o2)cc1,-114.3*
Cc1ccc(Nc2nc(Cl)c(C=O)s2)cc1Cl,-115.0*
N#CCC(=O)N/N=C\c1ccccc1OC/C=C/c1ccccc1,-165.6*
Oc1cccc(Nc2c3ccccc3nc3ccccc23)c1,-80.6*
O=[N+]([O-])c1cccc(/C=C/c2ccc3cccc(O)c3n2)c1,-82.3*
Cc1ccc2c3c([nH]c2c1C)-c1nonc1CC3,-107.3*
Cc1cccc(NC(=O)CNc2cc(C)ccc2C)c1,-68.4*
CC1OC(Nc2ccc(N=Nc3ccccc3)cc2)C(O)C(O)C1O (configuration not stated),-63.2*
COc1ccc2c(c1)CCc1c(C(=O)N(C)c3ccccc3)noc1-2,-131.7*
CC(=O)c1sc(NC(=O)c2ccccc2F)nc1-c1ccccc1,-124.5*
COc1ccc(/C=C/C(=O)c2ccc([N+](=O)[O-])o2)cc1,-61.7*
Cc1c(C(=O)Nc2ccccn2)oc2ccccc12,-259.1*
O=C(/C=C/c1cccs1)Nc1ccc([N+](=O)[O-])cc1,-146.6*
Cc1ccc(SCC(=O)Nc2nccs2)cc1,-107.3*
O=S(=O)(c1ccc(Cl)s1)N1CCCc2cccc(O)c21,-125.4*
O=C(N=C1N=C2C=CC(Br)=CN2Cc2ccccc21)c1ccc([N+](=O)[O-])cc1[N+](=O)[O-],-105.7*
SMILES,aSyn UTR act
Cc1cc2oc3ccc(NCCCN4CCOCC4)cc3c(=O)c2cc1C,-96.7*
O=C1CC(c2cc(-c3ccccc3)no2)C1,-98.9*
CN1CCN(CC(=O)Nc2nc(-c3c[nH]c4ccccc34)cs2)CC1,-62.5*
CCN(CC)C(=O)Oc1ccc2cc(Br)ccc2c1,-86.8*
O=C(NCC(c1cccs1)N1CCOCC1)c1ccc(Cl)cc1 (configuration not stated),-100.1*
COc1cccc(OCc2cc(C(=O)NCc3ccc4c(c3)OCO4)no2)c1,-71.4*
CC(C)c1ccc(N2C=Nc3ccc(C(C)C)cc3C2)cc1,-63.1*
OCC1CCCN(C(=S)Nc2ccc(Oc3ccccc3)cc2)C1 (configuration not stated),-135.2*
CC(C)c1ccc(C(=O)N/N=C/c2cccc(Cl)c2Cl)cc1,-65.5*
N#C/C(=C\c1ccc(Cl)cc1)c1nc2ncccc2[nH]1,-94.3*
CCOc1ccc(NC(=O)Nc2cc(C)ccc2F)cc1,-199.1*
